The list is not random: actives were taken first. Their share in the collection is about 2.4%.
CHT PAM: allosteric activators of human choline transporter CHT; Q9GZV3; B-score at 10 µM; AID 488977; 310,000 tested, 0.49% active; CHT-expressing cells, membrane potential dye, choline EC20; hits give high values; LV-AA mutant CHT in HEK293 cells;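 active means initial fluorescence not abnormally high and integrated response B-score, plate-corrected, over 3 SD above library mean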
Target sequence (Q9GZV3 whole entry, looked up): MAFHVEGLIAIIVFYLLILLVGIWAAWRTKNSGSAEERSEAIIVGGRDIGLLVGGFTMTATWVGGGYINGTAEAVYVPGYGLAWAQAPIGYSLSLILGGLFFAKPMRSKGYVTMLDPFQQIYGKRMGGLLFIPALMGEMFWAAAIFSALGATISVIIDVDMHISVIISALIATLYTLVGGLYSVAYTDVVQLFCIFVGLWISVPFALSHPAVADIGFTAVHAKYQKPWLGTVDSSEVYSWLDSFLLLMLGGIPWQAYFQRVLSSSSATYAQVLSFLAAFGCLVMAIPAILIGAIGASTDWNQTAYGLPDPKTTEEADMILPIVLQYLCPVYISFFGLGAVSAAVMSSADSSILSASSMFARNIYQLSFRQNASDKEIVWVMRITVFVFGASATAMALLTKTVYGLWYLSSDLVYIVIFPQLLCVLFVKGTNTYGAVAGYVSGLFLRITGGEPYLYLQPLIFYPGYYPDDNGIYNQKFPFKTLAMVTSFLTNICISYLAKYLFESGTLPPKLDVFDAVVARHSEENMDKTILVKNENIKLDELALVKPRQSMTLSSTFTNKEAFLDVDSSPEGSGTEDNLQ
CHT inh: inhibits the human high affinity choline transporter. Q9GZV3. CHT-expressing cells, membrane potential dye, choline response; hits give low values. 310,000 tested, 0.86% active. B-score at 10 µM. AID 488975;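 active means B-score over 3 SD under the library average, and starting fluorescence ratio not unusually high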;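 further: choline stimulus applied at its EC90 after an EC20 pre-addition; B-score computed on integrated fluorescence ratio after choline addition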
TMEM16A inh: mouse TMEM16A channel inhibition, primary screen. Q8BHY3. 310,000 tested, 1.2% active. normalized B-score (activity score, 25-100; higher = stronger inhibition) at 10 µM. AID 588511. HEK293 TMEM16A/YFP iodide influx fluorescence, ionomycin;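 active means ratio plate-corrected score three or more library SD toward inhibition, starting fluorescence score within five deviations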;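 further: score derived from kinetic fluorescence span divided by baseline fluorescence per well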
TMEM16A act: mouse TMEM16A channel activation, primary screen; B-score at 10 µM; HEK293 TMEM16A/YFP-H148Q/I152L, iodide quench fluorescence; hits give low values; AID 623877; Q8BHY3; 340,000 tested, 0.3% active;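 active means fluorescence-ratio B-score plate-corrected deviation score at least 3 library SD below zero, with starting fluorescence score within 5 deviations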;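 further: channel opened by trigger with iodide after compound preincubation; score built on the fluorescence ratio of max minus min over baseline; more negative score means more quench and so TMEM16A activation or potentiation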
CHT inh conf: human CHT inhibition, confirmatory screen; shares compounds with CHT inh; CHT-expressing cells, choline membrane potential dye; LV-to-AA substituted CHT, HEK293 cells; CHT activity remaining % of control (hits give low values), % at 10 µM; 2,400 tested, 70% active; AID 493221;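 active means choline transporter activity left, mean of duplicates at 10 µM, below buffer-only control mean minus 3 SD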;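 further: depolarization triggered by choline at its EC90 following an EC20 pre-addition; 0% = hemicholinium-3 full block and 100% = buffer-only control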
HEK293 MPD ctr: CHT inhibitor counter-screen hit in parental HEK293 cells | shares compounds with CHT inh | membrane potential dye, choline response; active = decrease or increase beyond buffer ±3SD | membrane potential ratio readout (active if shifted either direction beyond buffer ±3SD; no single direction) at 10 µM | 2,400 tested, 4% active | AID 493222;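 further: parental cells lack the transporter so any hit is non-specific; ratio is peak minus trough fluorescence over baseline after EC90 choline challenge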
An asterisk follows results filed as active; i = inactive; / = no result given.

SMILES	CHT PAM	CHT inh	TMEM16A inh	TMEM16A act	others
Cc1ccc(SC(C)C(=O)NCCC2=CCCCC2)cc1 (stereo not given)	i	i	i	i
CCOc1ccc([C@@H]2CC=C(C(=O)O)[C@H](c3cccc(Cl)c3)N2S(=O)(=O)c2ccc(C)cc2)cc1	i	-6.1*	i	-6.9*	CHT inh conf=62%*;HEK293 MPD ctr=i
CC1CCC(NC(=O)CCn2ccc3cc(S(=O)(=O)N4CCCC4)ccc32)CC1 (stereo not given)	i	-6.3*	i	i	CHT inh conf=39%*;HEK293 MPD ctr=i
Cc1ccc(C#CC[N+]2(C)CCCCC2)cc1	i	-6*	i	i	CHT inh conf=43%*;HEK293 MPD ctr=i
CN1/C(=C\C=Nc2cc(S(=O)(=O)N3CCOCC3)ccc2N2CCOCC2)C(C)(C)c2ccccc21	i	i	i	i	CHT inh conf=21%*;HEK293 MPD ctr=i
O=C(c1ccccc1)C1CCN(C(=O)c2ccco2)CC1	i	i	i	i
CC(=O)N(C)c1ccc(OCC(O)CN(c2ccccc2C)S(=O)(=O)c2ccc(C)cc2)cc1 (stereo not given)	i	-18*	i	i	CHT inh conf=-11%*;HEK293 MPD ctr=i
Cc1nnc(Nc2ccc(Cl)cc2)n(N)c1=O	i	i	i	i
Cc1oc(-c2ccc(Cl)cc2)nc1CS(=O)CC(=O)NC(C)c1ccccc1 (stereo not given)	i	-6.5*	i	i	CHT inh conf=39%*;HEK293 MPD ctr=i
CCCCN(CCCC)S(=O)(=O)c1ccc(NC(=O)c2cccs2)cc1	i	i	100*	i
CCSc1nnc2n1C(C)(C)Cc1ccccc1-2	i	-5*	i	i	CHT inh conf=41%*;HEK293 MPD ctr=i
CCn1cc(C2=NC(C)CO2)c2ccccc21 (stereo not given)	i	i	i	i
CN(Cc1ccccc1)C(=O)CN1CCN(C(c2ccccc2)c2ccccc2)CC1	i	-8.3*	i	i	CHT inh conf=52%*;HEK293 MPD ctr=i
CC(C)(C)c1ccc(N/N=C(\C#N)S(=O)(=O)C(C)(C)C)cc1	i	i	i	i
COc1ccc(/C=N/N(C)C2=NS(=O)(=O)c3ccccc32)cc1	i	i	i	i
COc1ccc(C(=O)CSc2nc(C)cc(=O)[nH]2)cc1	i	-5.6*	i	i	CHT inh conf=i;HEK293 MPD ctr=i
Cn1c(CN2CCCC2)c(C#N)c2ccccc21	i	-5*	i	i	CHT inh conf=71%*;HEK293 MPD ctr=i
COc1ccc([N+](=O)[O-])cc1NC(=O)Cc1ccccc1Cl	i	i	i	i
COC(=O)c1ccc(OC)c(Cn2c(=O)n(C)c(=O)c3sccc32)c1	i	i	i	i
Nc1c(NCCC2=CCCCC2)c(=O)[nH]c(=O)n1Cc1ccccc1	i	i	i	i
O=C(COC(=O)C1CCN(c2ccc(C(F)(F)F)cn2)CC1)Nc1ccc(Cl)cc1	i	i	i	i
COc1ccc(N(CC(=O)NCc2ccc(Cl)cc2)S(=O)(=O)c2c(C)n[nH]c2C)cc1	i	i	i	i
Cc1ccc(C(=O)OC(C)C(=O)NC2CCCCC2C)cc1S(=O)(=O)N1CCCCC1 (stereo not given)	i	-7.9*	i	i	CHT inh conf=i;HEK293 MPD ctr=i
Nc1ncnc2c1ncn2C1OC(C(=O)NC2CC2)C(O)C1O (stereo not given)	i	-5.1*	i	i	CHT inh conf=44%*;HEK293 MPD ctr=i
CCc1nnc(NS(=O)(=O)c2ccc(NC(=O)c3ccc(Br)cc3)cc2)s1	i	-6.7*	i	i	CHT inh conf=36%*;HEK293 MPD ctr=i
SMILES	CHT PAM	CHT inh	TMEM16A inh	TMEM16A act	others
Cc1occc1C(=O)NNC(=S)NC(=O)COc1ccc(Cl)cc1Cl	i	-9.4*	100*	-5*	CHT inh conf=58%*;HEK293 MPD ctr=i
CCOC(=O)N1CCN(c2nc(-c3ccc(Cl)cc3)cs2)CC1	i	i	i	i
CCOc1ccc(S(=O)(=O)N2CCC(C(=O)N3CCc4ccccc4C3)CC2)cc1	i	i	i	i
Cc1c(CN(C)C(=O)CSc2nc(-c3ccco3)cc(C(F)(F)F)n2)cnn1C	i	-7*	i	i	CHT inh conf=69%*;HEK293 MPD ctr=-8.6*
COc1cccc(NC(=S)N(Cc2ccc(C(=O)O)cc2)Cc2ccc(OC)c(OC)c2)c1	i	-6.4*	i	i	CHT inh conf=51%*;HEK293 MPD ctr=i
Cc1noc(C)c1CSc1nc2ccccc2n1CCc1ccccc1	i	-5*	i	i	CHT inh conf=i;HEK293 MPD ctr=i
CCOC(=O)c1c(-c2ccccc2)csc1NC(=O)CSc1ccccc1	i	i	i	i
C#CCOCCOCCOCCNc1nc(N2CCN(C(=O)CCCCCCCCCCNC(=O)[C@H]([C@@H](C)CC)n3cc(CCCCCN)nn3)CC2)nc(N2CCN(C(=O)CCCCCCCCCCNC(=O)[C@@H]([C@H](C)CC)n3cc(CCCCCN)nn3)CC2)n1	i	i	i	/
CCC(C)Sc1ccc([C@H]2N[C@@](Cc3ccccc3)(C(=O)OC)[C@H]3C(=O)N(CC)C(=O)[C@@H]23)cc1 (stereo not given in full)	i	i	i	i
CC(C)[C@H](CO)N(Cc1cccc(F)c1)c1nc(Nc2cccc(Cl)c2)c2ncn(C(C)C)c2n1	i	i	i	i
COc1ccccc1NC(=O)CSc1nnc(COc2ccc(Cl)cc2)n1Cc1ccco1	i	i	i	i
CCCCC(=O)C1CCN(Cc2ccccc2)CC1	i	i	i	i
CC(C)(C)OC(=O)NCCc1nnc(SCc2ccc(Cl)cc2)o1	i	-6.1*	i	i	CHT inh conf=65%*;HEK293 MPD ctr=i
COc1ccc(Cl)cc1C(=O)Nc1nc2ccccc2[nH]1	i	i	i	i
CC(C)c1c(C(=O)N/N=C/c2cccc(OCc3ccc(F)cc3)c2)nnn1-c1nonc1N	i	-6.6*	i	i	CHT inh conf=68%*;HEK293 MPD ctr=i
O=C1C(Oc2ccccc2)C(c2cccs2)N1Cc1ccc2c(c1)OCO2 (stereo not given)	i	i	i	i
O=C(N/N=C\C=C\c1ccco1)c1cncc(Br)c1	i	i	i	i
O=c1cc(CSc2ccccc2)nc(-c2ccncc2)[nH]1	i	-6.5*	i	i	CHT inh conf=i;HEK293 MPD ctr=i
CCCCCNC(=O)c1ccc2c(=O)[nH]c3c(C(=O)NCC4CCCO4)sc(=S)n3c2c1 (stereo not given)	i	-7.8*	i	i	CHT inh conf=35%*;HEK293 MPD ctr=i
Cc1cccc(CCNC(=O)CC2C(=O)NCCN2Cc2ccccc2C)n1 (stereo not given)	i	i	i	i
CCCCn1c(NCc2ccc3c(c2)OCO3)nc2ccccc21	i	-7.3*	i	i	CHT inh conf=52%*;HEK293 MPD ctr=3*
CCOc1ccc([C@@H]2CC=C(C(=O)O)[C@H](c3ccc(F)cc3)N2S(=O)(=O)c2ccc(C)cc2)cc1	i	i	i	i
CC1=CC(=O)c2ccccc2C1=O	i	i	i	i
CC(C)NC(C(=O)Nc1cc(Cl)cc(Cl)c1)c1ccccc1 (stereo not given)	i	i	i	i
O=C(CCCCCCN1C(=O)c2ccccc2C1=O)N1CCC(c2ccccc2)C1 (stereo not given)	i	-6.1*	i	i	CHT inh conf=i;HEK293 MPD ctr=i
CCOc1ccc(/C=C2\SC(N3CCc4ccccc4C3)=NC2=O)cc1	i	i	i	i
C=CCNC(=O)C1CCN(c2cnccn2)CC1	i	i	i	i
Cc1cc(NC(=O)CCC(=O)N(Cc2ccccc2)C2(C(=O)NC3CCCCC3)CCCC2)no1	i	-5.6*	i	i	CHT inh conf=i;HEK293 MPD ctr=i

Screening results as filed in PubChem.
